B2AR arrestin = recruits beta-arrestin to the human beta2-adrenergic receptor | Potency, µM (highest dose often 46.1 µM), most hits filed as activators | beta-arrestin recruitment to beta2AR, cell-based reporter | P07550 | 330,000 tested, 0.02% active; also: nearly all actives have a fitted effect of over 65% in size
Target sequence (P07550 whole entry, looked up): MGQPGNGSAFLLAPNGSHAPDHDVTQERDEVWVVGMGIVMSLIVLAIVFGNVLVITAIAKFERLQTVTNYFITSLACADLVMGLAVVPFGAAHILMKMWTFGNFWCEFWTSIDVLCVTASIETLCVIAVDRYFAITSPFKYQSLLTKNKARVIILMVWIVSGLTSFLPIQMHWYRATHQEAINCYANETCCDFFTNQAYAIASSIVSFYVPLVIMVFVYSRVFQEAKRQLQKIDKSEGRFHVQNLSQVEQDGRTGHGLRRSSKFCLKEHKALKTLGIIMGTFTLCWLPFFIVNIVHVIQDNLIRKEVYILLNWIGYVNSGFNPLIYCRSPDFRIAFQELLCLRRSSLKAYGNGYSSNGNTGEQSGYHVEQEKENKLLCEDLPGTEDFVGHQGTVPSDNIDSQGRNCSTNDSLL
ELG1 DNA repair = ELG1-dependent DNA repair inhibition; HEK293T ELG1-luciferase reporter, luminescence, 16 h; DNA damage induced by 5-fluorouridine; Potency, µM (series often up to 46.1 µM), most hits filed as inhibitors; 330,000 tested, 2.3% active; AID 504467; also: nearly all actives have a fitted effect of over 55% in size
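In this reporter screen, reduction of luminescence relative to DMSO vehicle indicated activity. Compounds and 5-fluorouridine were added together to 2,000 cells per well, incubated for 16 hr at 37 °C, then developed with ONE-Glo.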
VP16 counter = counter-screen for ROR gamma inhibitors: Gal4-VP16 reporter; Potency, µM (top dose mostly 53.6 µM), actives largely listed as inhibitors; Drosophila S2 Gal4-VP16 UAS-luciferase, luminescence, 20 h; 310,000 tested, 3.5% active;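 also: Gal4-VP16 expression switched on by copper sulfate through the metallothionein promoter; nearly all actives have a fitted effect of over 50% in size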
RORgamma inh = inhibitors of mouse ROR gamma transcriptional activity | Drosophila S2 Gal4-RORgamma UAS-luciferase reporter, 20 h | 310,000 tested, 5.4% active | P51450 | Potency, µM (highest dose often 53.6 µM), most hits filed as inhibitors; also: nearly all actives have a fitted effect of over 60% in size
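Schneider cells (Drosophila), stable Gal4 DBD–ROR gamma + UAS-luc; 1 hr cmpd preincubation; Cu2+ induction 700 uM final; 20 hr ambient; luminescence.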
TSHR antagonist = antagonists of human thyroid stimulating hormone receptor; 330,000 tested, 0.2% active; activity change, negative = inhibition, % at 11.5 µM; P16473; TSHR-expressing cells, TSH-stimulated cAMP HTRF, 2 h; stronger effect = lower value; AID 504810;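 active = activity change below a set negative limit, meaning inhibition stronger than a set level, cut at about -70% in these data; inconclusive = activity change between two set negative limits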
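Antagonism was scored as loss of TSH-driven cAMP in TSHR cells, stimulated with 4nM TSH (EC80) for 2 hours at 37 deg C and detected by homogeneous HTRF competition immunoassay.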
Of the large screens only hits and unclear results are named; the others gave an inactive call. This is a sample that favours compounds with a hit; in the whole collection about 7.5% have one here. Unless noted, calls follow the shape of the dose curve; as a rule, active = well fitted curve in the direction sought with a large enough effect; inconclusive = small, poorly fitted or top-dose-only effect, or another doubt; inactive = no such curve, though single readings can be large; an effect the other way counts as inactive or inconclusive.

O=C1NC(=S)S/C1=C\c1cc2ccccc2nc1N1CCCCC1	ELG1 DNA repair 16.4µM, TSHR antagonist inconclusive
CCc1cc(C(=O)N2CCCC(C(=O)c3ccc(Oc4ccccc4)cc3)C2)n(C)n1 (centres undefined)	ELG1 DNA repair inconclusive, RORgamma inh inconclusive
CSc1ccc(/C=N/n2c(C3CCCCC3)n[nH]c2=S)cc1	ELG1 DNA repair inconclusive, VP16 counter inconclusive, RORgamma inh 1.6µM
COc1ccc(N2CCN(c3c(S(=O)(=O)c4ccccc4)cnc4ccc(OC)cc34)CC2)cc1	ELG1 DNA repair 18µM, RORgamma inh inconclusive
Oc1c(Cl)cc(CN2CCOCC2)c2cccnc12	ELG1 DNA repair inconclusive (no result: VP16 counter, RORgamma inh)
C=CCn1c(SCN2C(=O)c3ccccc3C2=O)nc2ccc(Cl)cc2c1=O	VP16 counter 7.94µM, RORgamma inh 8.91µM
CCOc1ccc2[nH]c(C)c(CN3CCCCCC3)c(=O)c2c1	none
Cc1ccc(C(=O)N/N=C/c2ccc(-c3cccc(C(F)(F)F)c3)o2)cn1	ELG1 DNA repair inconclusive, VP16 counter 10µM, RORgamma inh 3.5µM
CCOC(=O)c1cc2c(=O)n3ccccc3nc2n(C(C)C)c1=NC(=O)c1c(-c2c(F)cccc2Cl)noc1C	ELG1 DNA repair 5.8µM
O=C(Nc1cc(S(=O)(=O)N2CCOCC2)ccc1N1CCCC1)C1COc2ccccc2O1 (centres undefined)	ELG1 DNA repair inconclusive
O=C(Cc1c(F)cccc1Cl)Nc1cc(S(=O)(=O)N2CCCCC2)ccc1N1CCOCC1	ELG1 DNA repair 18µM
Clc1ccc(-n2ncc3c(N4CCCCCC4)ncnc32)cc1	ELG1 DNA repair inconclusive, VP16 counter 14µM, RORgamma inh inconclusive
Cc1ccccc1CNC(=O)Nc1ccc(Cl)cc1	ELG1 DNA repair inconclusive (no result: VP16 counter, RORgamma inh)
O=C(c1ccncc1)N1CCC[C@@]2(CCN(Cc3ccncc3)C2)C1	none (no result: B2AR arrestin, ELG1 DNA repair, TSHR antagonist)
CC1(C(=O)OCC(=O)Nc2cccc(S(=O)(=O)NC3=NCCCCC3)c2)CC1(Cl)Cl (centres undefined)	none
O=C(Nc1nc(NC(=O)c2ccco2)n(-c2ccccc2)n1)c1ccccc1	VP16 counter 1.26µM, RORgamma inh 0.891µM
O=C1C2C(c3ccccc3)CC=CC2C(c2ccc3ccccc3c2)N1Cc1ccccc1 (centres undefined)	none (no result: B2AR arrestin, ELG1 DNA repair, TSHR antagonist)
OCCCc1cn(Cc2ccccc2)c2ccccc12	none
NC[C@@H]1O[C@H](O[C@H]2[C@H](O)[C@H](O[C@@H]3O[C@H](CO)[C@@H](O)[C@H](N)[C@@H]3O)[C@@H](N)C[C@H]2N)[C@@H](O)[C@H](O)[C@@H]1O	none (no result: B2AR arrestin, ELG1 DNA repair, TSHR antagonist)
O=C(O)CCCCCCCCc1cn(CC2CCCCC2)nn1	VP16 counter 1.8µM, RORgamma inh 4.5µM
CC(=O)Nc1ccc(C(=O)Nc2nc(-c3ccccn3)cs2)cc1	ELG1 DNA repair inconclusive, RORgamma inh 7.9µM
Cc1cc(C)c2nc(NNC(=O)c3ccc(S(=O)(=O)N4CCCC(C)C4)cc3)sc2c1 (centres undefined)	ELG1 DNA repair inconclusive, VP16 counter 5.01µM, RORgamma inh 0.794µM
Cc1cccc(NC2=NC(=S)N(CC#N)C23CCCCC3)c1	VP16 counter inconclusive, RORgamma inh 11.2µM
COc1ccc(/C=N/NC(=O)c2ccc(F)cc2)cc1CN1CCc2cc(OC)c(OC)cc2C1C (centres undefined)	ELG1 DNA repair 21µM
Cc1ccc(Cn2c(/C=C/c3ccco3)nc3ccccc32)cc1	B2AR arrestin inconclusive, ELG1 DNA repair inconclusive, VP16 counter inconclusive, RORgamma inh 11µM
O=C(c1cc(S(=O)(=O)N2CCOCC2)c(Cl)cc1Cl)N1CCN(S(=O)(=O)c2cccc(F)c2)CC1	none (no result: VP16 counter, RORgamma inh)
NC(=S)Nc1ccccc1Br	VP16 counter 35.5µM, RORgamma inh inconclusive
Cc1ccc(C)c(N2CN(Cc3ccco3)CNC2=S)c1	VP16 counter 10µM, RORgamma inh 6.3µM
CCOC(=O)C1=C(C)N(c2ccccc2)C(=O)/C1=C\c1ccc(O)c(OC)c1	ELG1 DNA repair inconclusive
CC(C)CN1C(=O)c2ccc(C(=O)Nc3ccncc3)cc2C1=O	ELG1 DNA repair inconclusive, VP16 counter 20µM, RORgamma inh inconclusive
NC[C@@H]1O[C@@H](O[C@H]2[C@H](O)[C@@H](O[C@@H]3O[C@@H](CO)[C@H](O)[C@@H](N)[C@@H]3O)[C@H](N)C[C@@H]2N)[C@@H](O)[C@H](O)[C@H]1O	none (no result: B2AR arrestin, ELG1 DNA repair, TSHR antagonist)
CC(C)CN1C(=O)c2ccc(C(=O)Nc3nccs3)cc2C1=O	ELG1 DNA repair inconclusive, VP16 counter inconclusive, RORgamma inh 8.9µM
O=C(CCCn1c(=S)[nH]c2cc3c(cc2c1=O)OCO3)NCc1cccc(Cl)c1	VP16 counter inconclusive, RORgamma inh 13µM
CC(C)C[C@@H](CC(=O)N[C@@H](CCCN)CC(=O)N[C@@H]1CCNC[C@H]1C(=O)N[C@H](CC(=O)N[C@@H](CCC(=O)O)CC(=O)O)Cc1c[nH]c2ccccc12)NC(=O)[C@@H]1CNCC[C@H]1N	none (no result: B2AR arrestin, ELG1 DNA repair, TSHR antagonist)
COc1cc(CNc2ccc3[nH]c(=O)[nH]c3c2)ccc1OCc1ccc(Cl)cc1	ELG1 DNA repair inconclusive, VP16 counter inconclusive, RORgamma inh 2.82µM
Cc1cc(NC(=O)c2ccc3c(c2)C(=O)N(c2cccc(C)c2C)C3=O)no1	VP16 counter 18µM, RORgamma inh inconclusive
COc1ccccc1-c1ccc2ncnc(N3CCNCC3)c2c1	none (no result: B2AR arrestin, ELG1 DNA repair, TSHR antagonist)
COc1ccc(-c2n[nH]c(=S)n2-c2ccc(C)cc2C)cc1	VP16 counter 5µM, RORgamma inh 2.8µM
Cc1cccc(CNC(=O)Cn2ccc3cc(S(=O)(=O)N4CCCC4)ccc32)c1	none
Cc1ccc(C2CC(C(F)(F)F)n3ncc(C(N)=O)c3N2)cc1 (centres undefined)	none
CCC(C)(C(=O)NC1CCCCC1)N(C(=O)CC1NC(=O)NC1=O)c1c(C)n(C)n(-c2ccccc2)c1=O (centres undefined)	none
CC(C)Cc1nccs1	none
N=C1/C(=C/c2cccn2-c2ccc([N+](=O)[O-])cc2)C(=O)N=C2SC=CN12	none
Cc1c(-n2c(SC(C)C(=O)NC(N)=O)nc3ccccc3c2=O)c(=O)n(-c2ccccc2)n1C (centres undefined)	none
COc1ccc(/C=N/NC(=O)c2ccccc2O)cc1CSc1ccccn1	VP16 counter inconclusive, RORgamma inh 16µM
CCOC(=O)C1=C(O)c2ccccc2C(=O)/C1=C\c1ccc(CC)cc1	RORgamma inh 4.5µM

From PubChem
